Test results published in PubChem BioAssay AID504333 (National Center for Advancing Translational Sciences (NCATS), 2011).
The whole screen tested about 360,000 compounds, of which about 16,000 (4.4%) were called active. Another 9% or so got no clear call; they are omitted. Many of the other results were omitted from the sample, so actives are more common in it than they were. A number with no mark means an inactive call. Calls follow the shape of the dose curve; as a rule, active = well fitted inhibition curve with a large enough effect; inconclusive = small, poorly fitted or top-dose-only effect; inactive = no such curve, though single readings can be large or run the other way.

These compounds were tested against Bromodomain adjacent to zinc finger domain protein 2B (Homo sapiens) (UniProt Q9UIF8) (assay: qHTS Assay for Inhibitors of BAZ2B). Details: AlphaScreen BAZ2B-H3K14Ac peptide displacement; series mostly up to 114 µM; activity change, negative = inhibition: at the top concentration.
Sequence of Bromodomain adjacent to zinc finger domain protein 2B (Homo sapiens) (Q9UIF8 whole entry, looked up, the tested form may be a part): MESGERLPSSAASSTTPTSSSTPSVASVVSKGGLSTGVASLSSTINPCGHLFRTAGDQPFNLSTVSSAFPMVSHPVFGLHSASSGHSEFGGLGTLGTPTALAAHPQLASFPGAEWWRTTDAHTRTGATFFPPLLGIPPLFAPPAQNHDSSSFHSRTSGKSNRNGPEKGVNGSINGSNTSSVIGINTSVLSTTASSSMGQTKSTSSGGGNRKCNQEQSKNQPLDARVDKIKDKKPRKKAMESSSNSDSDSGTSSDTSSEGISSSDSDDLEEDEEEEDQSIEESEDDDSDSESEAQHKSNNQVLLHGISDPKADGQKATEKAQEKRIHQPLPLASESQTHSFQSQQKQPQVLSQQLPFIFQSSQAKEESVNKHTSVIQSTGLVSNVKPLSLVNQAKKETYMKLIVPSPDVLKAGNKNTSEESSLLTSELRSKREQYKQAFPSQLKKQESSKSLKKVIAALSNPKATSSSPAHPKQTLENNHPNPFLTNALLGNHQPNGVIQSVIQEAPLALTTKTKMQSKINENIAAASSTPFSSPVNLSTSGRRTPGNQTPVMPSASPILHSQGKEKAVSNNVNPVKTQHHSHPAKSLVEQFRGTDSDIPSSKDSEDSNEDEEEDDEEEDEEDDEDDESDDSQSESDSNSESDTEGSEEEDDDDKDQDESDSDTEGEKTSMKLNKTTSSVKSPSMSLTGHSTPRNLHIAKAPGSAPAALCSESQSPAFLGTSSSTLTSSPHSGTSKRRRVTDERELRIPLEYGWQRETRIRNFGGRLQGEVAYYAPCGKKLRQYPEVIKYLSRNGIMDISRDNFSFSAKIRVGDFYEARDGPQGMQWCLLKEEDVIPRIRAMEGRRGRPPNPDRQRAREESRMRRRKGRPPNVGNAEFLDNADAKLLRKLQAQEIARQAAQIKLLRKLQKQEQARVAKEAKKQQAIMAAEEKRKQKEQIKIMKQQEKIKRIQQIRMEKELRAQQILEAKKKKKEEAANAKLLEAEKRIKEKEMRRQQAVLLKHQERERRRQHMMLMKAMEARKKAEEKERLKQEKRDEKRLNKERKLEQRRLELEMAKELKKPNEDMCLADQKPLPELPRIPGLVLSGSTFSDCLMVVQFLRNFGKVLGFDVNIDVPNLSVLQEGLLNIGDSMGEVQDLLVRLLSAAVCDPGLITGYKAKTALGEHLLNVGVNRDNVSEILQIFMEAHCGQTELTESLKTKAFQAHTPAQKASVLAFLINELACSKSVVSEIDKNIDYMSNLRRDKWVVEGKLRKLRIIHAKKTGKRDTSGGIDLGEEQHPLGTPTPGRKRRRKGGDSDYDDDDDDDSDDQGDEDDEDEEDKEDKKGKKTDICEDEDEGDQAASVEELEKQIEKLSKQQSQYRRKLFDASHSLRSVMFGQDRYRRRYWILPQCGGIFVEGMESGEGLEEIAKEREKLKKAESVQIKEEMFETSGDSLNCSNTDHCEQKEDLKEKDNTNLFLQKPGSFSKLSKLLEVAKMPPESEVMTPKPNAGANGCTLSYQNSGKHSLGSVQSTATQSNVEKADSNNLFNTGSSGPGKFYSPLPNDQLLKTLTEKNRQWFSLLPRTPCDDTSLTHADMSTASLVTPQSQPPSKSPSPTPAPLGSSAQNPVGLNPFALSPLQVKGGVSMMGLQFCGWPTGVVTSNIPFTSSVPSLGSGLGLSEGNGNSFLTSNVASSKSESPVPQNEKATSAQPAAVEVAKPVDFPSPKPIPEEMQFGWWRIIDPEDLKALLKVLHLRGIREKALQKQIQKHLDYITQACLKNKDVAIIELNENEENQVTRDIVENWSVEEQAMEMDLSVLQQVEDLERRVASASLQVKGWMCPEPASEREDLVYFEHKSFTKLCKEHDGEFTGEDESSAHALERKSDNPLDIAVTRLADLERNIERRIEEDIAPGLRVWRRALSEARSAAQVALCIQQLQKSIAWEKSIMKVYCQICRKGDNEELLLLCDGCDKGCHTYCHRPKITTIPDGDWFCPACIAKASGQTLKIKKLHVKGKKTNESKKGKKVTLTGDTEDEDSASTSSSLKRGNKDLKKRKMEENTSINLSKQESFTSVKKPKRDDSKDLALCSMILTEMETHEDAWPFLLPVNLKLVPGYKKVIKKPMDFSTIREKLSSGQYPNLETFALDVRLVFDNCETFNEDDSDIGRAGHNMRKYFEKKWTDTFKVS
Source text: BAZ2B (bromodomain adjacent to zinc finger domain, 2B) belongs to a family of ubiquitously expressed bromodomain containing proteins, which biological function has not yet been elucidated. […] The interaction of BAZ2B with ISWI mediated by the BAZ1 motif has recently been described. […] The protocol is based on the AlphaScreen (PerkinElmer) displacement assay developed by NCGC [5], but uses the peptide ligand Biot-H3K14Ac, a high affinity binding partner for BAZ2B, in an AlphaScreen format. Although AlphaScreen has significant advantages with its utility in a variety of epigenetic target assays, the primary screening data provided in this deposition should be used with caution due to the prevalence of screening artifacts. The top compound concentration tested was 110uM in this assay, which increases number of actives and potential artifacts. An AlphaScreen counterscreen is highly recommended to be run against any putative actives to eliminate non-specific artifacts. Alternatively, one can use other AlphaScreen assays in PubChem to filter out promiscuous hits. Eberharter, A. et al. ACF1 improves the effectiveness of nucleosome mobilization by ISWI through PHD-histone contacts. The EMBO journal 23, 4029-4039. 2004. PMID: 15457208 [2] Jones, M.H. et al. A novel family of bromodomain genes. Genomics 63, 40-45. 2000. PMID: 10662543 [3] Yasgar, et al. Compound Management for Quantitative High-Throughput Screening. JALA. 2008 Apr;13(2):79-89. PMID: 18496600 [4] Inglese, et al. Quantitative high-throughput screening: a titration-based approach that efficiently identifies biological activities in large chemical libraries. Proc Natl Acad Sci. 1;103(31):11473-8. 2006. PMID: 16864780 [5] Quinn et al. A chemiluminescence-based method for identification of histone lysine methyltransferase inhibitors. Mol Biosyst 6(5): 782-8. 2010. PMID: 20567762 [6] Baell,Holloway. New substructure filters for removal of pan assay interference compounds (PAINS) from screening libraries and for their exclusion in bioassays. J Med Chem. 53(7):2719-40. 2010. PMID: 20131845 NIH Molecular Libraries Probe Production Network [MLPCN] NIH Chemical Genomics Center [NCGC] Structural Genomics Consortium (SGC) NIH Grant: 5U54 MH084681-02
To each well of a 1,536w plate, 2ul of BAZ2B protein (final 50nM) and 1ul biotinylated histone peptide acetylated at Lys14 [b-H3(5-23)K14Ac] (final 50nM) were added in 1x PBS buffer, pH 7.4, containing 0.01% Tween-20, using a nanoliter dispenser. Formation of a protein-peptide complex proceeded at room temperature for 30 min. A Kalypsys pin-tool was employed to transfer 23 nL of library compound solution in DMSO to each well. Following a 30 min incubation of the protein-peptide complex with compounds at room temperature, a mixture of 40 ug/mL each streptavidin-coated donor and nickel chelate acceptor AlphaScreen beads (final 10 ug/mL) were added in a 1ul dispense for a final volume of 4ul. A brief centrifugation followed (1000rpm, 1 min) and were then incubated protected from the light for 20 min at room temperature. Plates were read on an EnVision multilabel plate reader using the 1,536 plate HTS AlphaScreen aperture (excitation time 80 ms, measurement time 240 ms).
% is scaled to controls: 0 for no effect and ±100 for the full control effect; potency is read from the fitted curve at half-maximal effect.
Also: nearly all actives have a fitted effect of over 60% in size.

Row | Compound | activity change, negative = inhibition | Potency
1 | Cc1ccc(CN2CCCn3nc(C(=O)NCc4ccccc4Cl)cc3C2=O)cc1 | -15.9% | –
2 | CC(=O)N1C(=O)/C(=C2\SC(=S)N(NC(=O)c3ccc(O)cc3)C2=O)c2ccccc21 | – | 39.8 µM (active)
3 | O=S(=O)(Nc1ccc2nc(-c3cccc(Cl)c3)oc2c1)c1ccccc1 | -6.28% | –
4 | COc1ccc(C(F)(F)F)cc1NC(=O)c1sc2nc(-c3cccs3)ccc2c1N | 1.9% | –
5 | COc1ccc(N2CCN(c3cc(C)nc4nncn34)CC2)cc1 | -3.48% | –
6 | CCCCOc1ccc(Cn2c(=O)oc3ccc(C)cc32)cc1OC | 71.6% | –
7 | C[n+]1ccc(/C=C/c2c[nH]c3ccccc23)cc1 | – | 44.7 µM (active)
8 | COc1ccc(/C=C/C(=O)OCC(=O)Nc2cccc(Oc3ccccc3)c2)c(OC)c1 | 0.384% | –
9 | Cc1ccc(-n2nc3c(=O)n(C(C)C(=O)NCc4ccc5c(c4)OCO5)nc(C)c3c2C)cc1 (stereo unspecified) | – | 79.4 µM (active)
10 | Cc1cccc(N2CCN(C(c3ccccc3)c3nnnn3CC3CCCO3)CC2)c1C (stereo unspecified) | -8.12% | –
11 | CCOCCCNC(=O)c1ccc2nc(CCc3ccccc3)oc2c1 | -0.408% | –
12 | CCCCN1C(=O)/C(=C2/Sc3ccc(Cl)cc3N2CC)SC1=S | 8.39% [at 57.1 µM] | –
13 | Cc1ccccc1CSc1nnc(-c2ccccn2)n1N | – | 28.2 µM (active)
14 | N#Cc1c(-c2ccc(Cl)cc2)c2c([nH]c1=S)CCCC2 | -11.4% | –
15 | Cc1ccc(Cl)cc1-n1ncc2c(N3CCC(C(N)=O)CC3)ncnc21 | -1.64% | –
16 | O=C(N/N=C/c1ccccn1)c1cccnc1 | – | 28.2 µM (active)
17 | Cc1ccc(CNS(=O)(=O)c2ccc(C(=O)N(C)C)s2)cc1 | -0.589% | –
18 | Cc1[nH]c2ccc(C(=O)N3CCN(C)CC3)cc2c1C | -22.3% | –
19 | Cc1cc(C)cc(NC(=O)CSc2oc(-c3ccccc3)nc2S(=O)(=O)c2ccc(Cl)cc2)c1 | -13% | –
20 | CCCNc1ncnc2c1c(-c1ccccc1)cn2-c1ccc(OCC)cc1 | -26.2% | –
21 | O=C(CCS(=O)(=O)c1ccc(Br)cc1)NCCc1ccc(Cl)cc1 | – | 50.1 µM (active)
22 | OC(CNCc1ccc2c(c1)OCO2)COc1ccccc1 (stereo unspecified) | -13.4% | –
23 | Cc1cc(C)c(/C=C/c2onc(C)c2S(=O)(=O)N2CCC(C(=O)Nc3ccc(Cl)cc3C)CC2)c(C)c1 | 1.4% | –
24 | CC1CCN(S(=O)(=O)c2ccc3c(c2)N(CC(=O)NCc2ccccc2Cl)C(=O)CO3)CC1 | -6.03% | –
25 | O=C(C1COc2ccccc2O1)N(Cc1cccnc1)c1nc2c(F)cc(F)cc2s1 (stereo unspecified) | -11% | –
26 | COc1ccc(C)cc1NC(=O)NCc1ccccn1 | -14.3% | –

Row | Compound | activity change, negative = inhibition | Potency
27 | Cc1nn(-c2ccccc2)c2c1C(c1cccc([N+](=O)[O-])c1)N(c1ccccc1)C(=O)N2 (stereo unspecified) | -0.212% | –
28 | Cc1ccnc(N2CCCC(C(=O)NC3CC3)C2)n1 (stereo unspecified) | 1.89% | –
29 | O=C(Nc1ccccc1)c1ccco1 | 6.6% | –
30 | Cc1cc2c(cc1S(=O)(=O)CCC(=O)Nc1ccc(OC(F)(F)F)cc1)OCC(=O)N2 | 1.13% | –
31 | Cc1ccc(NC(=O)c2oc3ccccc3c2NC(=O)Cc2cccs2)cc1 | -17.6% | –
32 | CCOc1cccc2cc(-c3cn4c(n3)sc3cc(C)ccc34)c(=O)oc12 | -17.3% | –
33 | COc1ccc(N(Cc2ccc(N(C)C)cc2)C(=O)c2ccc(S(C)(=O)=O)cc2)cc1 | – | 39.8 µM (active)
34 | Cc1ccccc1NC(=O)Cn1c(=O)n(CCCCC(=O)NCc2ccccc2Cl)c(=O)c2ccccc21 | 1.21% | –
35 | Cc1c(Cl)cnc(NC(=O)COC(=O)c2ccc(S(=O)(=O)NCc3ccco3)cc2)c1Cl | – | 50.1 µM (active)
36 | CCOC(=O)c1c(NC(=O)/C(C#N)=C/c2ccccc2)sc2c1CCC2 | -2.86% | –
37 | Cc1cc2c(cc3c(SCc4cccc(Cl)c4)nnc(C)n32)o1 | – | 25.1 µM (active)
38 | O=C(Cc1ccc(F)cc1)N/N=C/c1ccc2c(c1)OCO2 | 3.35% | –
39 | Cc1cc(Nc2ccccc2)n(C(=O)c2ccc(N)cc2)n1 | -13.8% | –
40 | Cc1ccc(Nc2nc(C)cc(C)c2C(N)=O)cc1 | 1.28% | –
41 | COc1ccccc1CN1CCCC(N2CCN(c3ccc(F)cc3)CC2)C1 (stereo unspecified) | -2.71% | –
42 | CCN(Cc1ccccc1)Cc1c(O)ccc2c(=O)c(-c3ccc(Cl)cc3Cl)coc12 | -1.44% | –
43 | CCOC(=O)c1c(NC(=O)c2cc(-c3ccc(Cl)cc3)on2)sc2c1CCCC2 | -0.226% | –
44 | COc1ccccc1CNC(=O)c1ccc(-n2c(C)cc3c2CCCC3)cc1 | -9.34% | –
45 | COC(=O)c1ccc2c(c1)N(CC(=O)Nc1ccc(C)c(C)c1)C(=O)c1ccccc1S2 | -1.49% | –
46 | O=C(CSc1nc(=O)n(Cc2cccnc2)c2c1CCC2)Nc1ccc(F)cc1F | 4.35% | –
47 | Cc1cccc(-n2cnc(C(=O)Nc3cccnc3)c2)n1 | -7.27% | –
48 | COc1ccc(C(=O)CCc2ccccc2O)c(OC)c1 | -6.81% | –
49 | Cc1ccc(S(=O)(=O)Nc2nc3ccccc3nc2N2CCc3ccccc3C2)cc1 | -0.716% | –
50 | CCc1cc2c(cc(C(=O)OC)n2Cc2nc(-c3ccc(C)cc3)oc2C)s1 | -11.1% | –
51 | O=C(CN1CCCCCC1)Nc1ccc(Br)cc1[N+](=O)[O-] | – | 15.8 µM (active)
